The record followed here is PubChem BioAssay (EPA / NIEHS).

One may read the AC50 as the concentration at which the activity in the assay is half-maximal.

Assay [1] can be described thus: ATG_GLI_CIS: Attagene CIS-FACTORIAL HepG2 Assay for human Zinc Finger Protein GLI1 (AID 2282945). The following applies: HepG2, Attagene cis-factorial reporter mRNA, GLI element; actives raise or lower the signal. The essentials: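 HepG2 cells transiently transfected with cis-promoter multiplexed reporter units report endogenous transcription factor activity. After 24 h chemical exposure, reporter mRNA was quantified by RT-PCR, 6-FAM labelling, HpaI digestion and capillary electrophoresis, with bidirectional fitting against DMSO.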

The target of assay [2] is Bile acid receptor (Homo sapiens) (UniProt Q96RI1). Nature of the assay: ATG_IR1_CIS: Attagene CIS-FACTORIAL HepG2 Assay for human Nuclear Receptor Subfamily 1 Group H Member 4 (NR1H4), IR1 submotif (AID 2282946). As to conditions: IR1 reporter transcription, actives raise or lower the signal. In short, it runs like this: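 Transient MRTU transfection, HepG2; 24 h dosing; RNA → RT-PCR → 6-FAM primer extension → HpaI digest → capillary electrophoresis fluorescence. Gain/loss of signal fitted relative to DMSO.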
Bile acid receptor (Homo sapiens), sequence (Q96RI1 whole entry, looked up): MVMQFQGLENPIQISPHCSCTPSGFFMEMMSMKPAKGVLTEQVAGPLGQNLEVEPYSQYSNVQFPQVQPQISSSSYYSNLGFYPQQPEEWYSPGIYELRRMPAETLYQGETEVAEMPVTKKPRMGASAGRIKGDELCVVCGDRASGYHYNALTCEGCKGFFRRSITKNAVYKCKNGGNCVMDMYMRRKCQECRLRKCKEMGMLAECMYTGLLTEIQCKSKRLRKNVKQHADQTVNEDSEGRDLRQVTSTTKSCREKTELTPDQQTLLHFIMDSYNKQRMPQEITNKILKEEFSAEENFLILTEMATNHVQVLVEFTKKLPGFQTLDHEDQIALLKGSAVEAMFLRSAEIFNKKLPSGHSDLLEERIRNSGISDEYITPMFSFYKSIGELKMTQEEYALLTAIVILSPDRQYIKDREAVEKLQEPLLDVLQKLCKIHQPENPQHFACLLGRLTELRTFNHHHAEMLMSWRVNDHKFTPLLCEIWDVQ

Assay [3] is described as follows: ATG_GRE_CIS: Attagene CIS-FACTORIAL HepG2 Assay for human Glucocorticoid Response Elements (GRE) (AID 2282947). The following applies: HepG2 GRE cis-reporter, Attagene multiplex mRNA; actives raise or lower the signal. The essentials: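 HepG2 cells transiently transfected with multiple cis-promoter reporter units measure endogenous TF activity; 24 h compound exposure. Reporter mRNA quantified by RT-PCR, FAM labelling, HpaI digestion and capillary electrophoresis; bidirectional fit vs DMSO baseline.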

A short description of assay [4]: ATG_ISRE_CIS: Attagene CIS-FACTORIAL HepG2 Assay for human Interferon Regulatory Factor 1 (IRF1) binding to an Interferon-Stimulated Response Element (ISRE) (AID 2282948). As to conditions: HepG2 ISRE cis-reporter (Attagene), mRNA transcription readout; actives raise or lower the signal. The essentials: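 Transiently transfected HepG2 cells carrying cis-element reporter units, dosed 24 hours. Reporter mRNA quantified by RT-PCR, fluorescent primer extension, HpaI digestion and capillary electrophoresis. Bidirectional fitting relative to DMSO.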

A short description of assay [5]: ATG_M_06_CIS: Attagene CIS-FACTORIAL HepG2 Assay for M06 Transcription Factor (Internal Marker) (AID 2282950). The following applies: HepG2 Attagene CIS-FACTORIAL M06 internal marker reporter; actives raise or lower the signal. The essentials: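 Fluorescence-labelled RT-PCR products from cis-promoter reporter units, cut with HpaI and resolved by capillary electrophoresis, give the signal. Cells are human HepG2, dosed for 24 h. Serves as background control, fitted relative to DMSO.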

The target of assay [6] is Hypoxia-inducible factor 1-alpha (Homo sapiens) (UniProt Q16665). As to the kind of experiment: ATG_HIF1a_CIS: Attagene CIS-FACTORIAL HepG2 Assay for human Hypoxia Inducible Factor 1 (HIF1A) (AID 2282951). As to conditions: HepG2 Attagene cis-factorial HIF1a reporter transcription; actives raise or lower the signal. In short, it runs like this: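 Transient MRTU transfection of human HepG2 liver cells, 24 h compound treatment, then total RNA isolation, oligo(dT) reverse transcription, PCR amplification, fluorescent labelling and capillary electrophoresis of reporter fragments. Gain or loss relative to DMSO.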
Hypoxia-inducible factor 1-alpha (Homo sapiens), sequence (Q16665 whole entry, looked up, the tested form may be a part): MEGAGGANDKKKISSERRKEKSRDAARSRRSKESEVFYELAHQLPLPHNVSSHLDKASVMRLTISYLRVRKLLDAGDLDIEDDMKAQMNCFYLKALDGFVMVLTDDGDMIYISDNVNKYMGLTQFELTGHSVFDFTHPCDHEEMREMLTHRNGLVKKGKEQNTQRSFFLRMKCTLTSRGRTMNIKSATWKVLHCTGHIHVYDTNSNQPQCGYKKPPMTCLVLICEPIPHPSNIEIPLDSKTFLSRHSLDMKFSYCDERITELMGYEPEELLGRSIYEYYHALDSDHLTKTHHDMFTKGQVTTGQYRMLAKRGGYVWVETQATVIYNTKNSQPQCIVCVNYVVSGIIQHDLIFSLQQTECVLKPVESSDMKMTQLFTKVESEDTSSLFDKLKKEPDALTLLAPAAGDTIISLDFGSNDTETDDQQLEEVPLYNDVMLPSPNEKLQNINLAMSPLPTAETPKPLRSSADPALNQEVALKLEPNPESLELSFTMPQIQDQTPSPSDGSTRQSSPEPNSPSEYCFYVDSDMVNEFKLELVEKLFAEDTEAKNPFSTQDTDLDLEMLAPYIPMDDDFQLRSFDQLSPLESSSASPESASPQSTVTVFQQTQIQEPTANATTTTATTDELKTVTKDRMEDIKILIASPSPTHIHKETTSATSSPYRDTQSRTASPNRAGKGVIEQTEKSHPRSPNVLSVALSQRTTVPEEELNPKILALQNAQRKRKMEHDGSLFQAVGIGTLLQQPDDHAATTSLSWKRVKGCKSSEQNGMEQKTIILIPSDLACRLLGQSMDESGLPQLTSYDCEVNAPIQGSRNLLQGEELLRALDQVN

Assay [7] addresses Hepatocyte nuclear factor 6 (Homo sapiens) (UniProt Q9UBC0). As to the kind of experiment: ATG_HNF6_CIS: Attagene CIS-FACTORIAL HepG2 Assay for human Hepatocyte Nuclear Factor 6 (HNF6) (AID 2282952). As to conditions: HepG2 Attagene cis-factorial HNF6 reporter transcription; actives raise or lower the signal. The essentials:
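HepG2 cells transiently transfected with cis-element-driven multiplexed reporter units measuring endogenous transcription factor activity. After 24 h exposure, reporter mRNA quantified by RT-PCR, FAM-labelled fragments and capillary electrophoresis; bidirectional fitting versus DMSO.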

In assay [8] the target is Heat shock factor protein 1 (Homo sapiens) (UniProt Q00613). Nature of the assay: ATG_HSE_CIS: Attagene CIS-FACTORIAL HepG2 Assay for human Heat Shock Transcription Factor 1 (HSE) (AID 2282953). As to conditions: HepG2 HSE cis-reporter, Attagene RNA transcription; actives raise or lower the signal. The essentials:
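After a 24 h incubation with test chemical, transfected HepG2 cells were harvested for RNA; reporter transcripts were measured by RT-PCR and capillary electrophoresis. Values reflect gain or loss of signal relative to DMSO.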

The nature of assay [9]: ATG_MRE_CIS: Attagene CIS-FACTORIAL HepG2 Assay for human Metal Responsive Element (MRE) (AID 2282954). The following applies: HepG2 MRE cis-reporter transcription, Attagene multiplex; actives raise or lower the signal. In short, it runs like this: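 HepG2 cells transiently transfected with multiple cis-element reporter units measure endogenous MTF1-driven transcription. After 24 h compound exposure, reporter mRNA is quantified by RT-PCR with 6-FAM labelling, HpaI digestion and capillary electrophoresis; bidirectional fits versus DMSO.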

For assay [10], the target named is Paired box protein Pax-6 (Homo sapiens) (UniProt P26367). As to the kind of experiment: ATG_Pax6_CIS: Attagene CIS-FACTORIAL HepG2 Assay for human Paired Box 6 (PAX6) (AID 2282956). As to conditions: HepG2 CIS-FACTORIAL PAX6 reporter transcription, RNA readout; actives raise or lower the signal. The essentials:
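HepG2 cells transiently transfected with cis-promoter-driven multiplexed reporter units sensing endogenous transcription factor activity; 24 h chemical exposure. Reporter mRNA quantified by RT-PCR, 6-FAM labelling, HpaI digestion and capillary electrophoresis; bidirectional fit versus DMSO baseline.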

Assay [11] in a line: ATG_PPRE_CIS: Attagene CIS-FACTORIAL HepG2 Assay for human Peroxisome Proliferator-activated Response Element (PPRE) (AID 2282958). The following applies: HepG2 PPRE cis-element reporter, Attagene transcription factor profiling; actives raise or lower the signal. The essentials:
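HepG2, transient MRTU transfection (cis promoter elements, endogenous TFs). 24 h dosing. RNA → oligo(dT) RT → PCR → 6-FAM primer extension → HpaI digest → CE. Bidirectional fit vs DMSO.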

Assay [12] concerns the target Transcription factor Sp1 (Homo sapiens) (UniProt P08047). As to the kind of experiment: ATG_Sp1_CIS: Attagene CIS-FACTORIAL HepG2 Assay for human Specificity Protein 1 (Sp1) (AID 2282961). The following applies: HepG2 Sp1 cis-reporter transcription, actives raise or lower the signal. The essentials:
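Transient MRTU-transfected HepG2, 24 h compound exposure. Total RNA → oligo(dT) RT → PCR of reporter → 6-FAM primer extension → HpaI digest → CE. Endpoint fitted both directions vs DMSO.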

The nature of assay [13]: ATG_SREBP_CIS: Attagene CIS-FACTORIAL HepG2 Assay for human Sterol Regulatory Element Binding (SREBP) (AID 2282962). The following applies: HepG2 Attagene cis-factorial SREBP reporter, mRNA; actives raise or lower the signal. The essentials:
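HepG2 cells transiently transfected with multiplexed cis-promoter reporter units sensing endogenous transcription factors; reporter mRNA measured 24 h after dosing by RT-PCR, 6-FAM labeling, HpaI digestion and capillary electrophoresis. Bidirectional fit versus DMSO.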

In assay [14] the target is Signal transducer and activator of transcription 3 (Homo sapiens) (UniProt P40763). Nature of the assay: ATG_STAT3_CIS: Attagene CIS-FACTORIAL HepG2 Assay for human Signal Transducer and Activator of Transcription 3 (STAT3) (AID 2282963). The following applies: HepG2, Attagene cis-factorial STAT3 reporter transcription; actives raise or lower the signal. In short, it runs like this:
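HepG2 cells transiently transfected with cis-element-driven multiple reporter transcription units; after 24 h chemical exposure, reporter mRNA measured by RT-PCR, 6-FAM primer-extension labelling, HpaI digestion and capillary electrophoresis. Bidirectional fitting versus DMSO baseline.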

Assay [15] in a line: ATG_TA_CIS: Attagene CIS-FACTORIAL HepG2 Assay for human TA Basal Promoter (AID 2282964). As to conditions: HepG2 Attagene CIS-factorial TA basal promoter reporter; actives raise or lower the signal. In short, it runs like this:
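Multiplexed mRNA reporter assay, HepG2, 24 h. Reporter cDNA amplified, 6-FAM primer-extended, HpaI-cut, CE-sized; DMSO = negative control and baseline.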

Assay [16] is described as follows: ATG_M_32_CIS: Attagene CIS-FACTORIAL HepG2 Assay for M32 Transcription Factor (Internal Marker) (AID 2282949).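 Note: background control marker of the multiplexed CIS panel rather than a real target.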 The following applies: HepG2 Attagene cis-factorial M32 reporter, mRNA; actives raise or lower the signal. In short, it runs like this:
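Internal background marker read-out: RT-PCR/capillary electrophoresis fluorescence of reporter transcripts from transiently transfected HepG2 cells after 24 h chemical exposure. Activity fitted bidirectionally relative to DMSO negative control.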

A short description of assay [17]: ATG_PXRE_CIS: Attagene CIS-FACTORIAL HepG2 Assay for human Pregnane X Receptor Element (PXRE) (AID 2282957). As to conditions: HepG2 Attagene CIS-FACTORIAL PXRE reporter, mRNA; actives raise or lower the signal. The essentials:
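HepG2 cells transiently transfected with cis-element-driven multiplexed reporter units; after 24 h chemical exposure, reporter mRNA measured by RT-PCR, 6-FAM labelling, HpaI digestion and capillary electrophoresis. Bidirectional fitting relative to DMSO.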

Assay [18] in a line: ATG_RORE_CIS: Attagene CIS-FACTORIAL HepG2 Assay for human RAR-related Orphan Receptor Element (RORE) (AID 2282959). The following applies: HepG2 Attagene cis-factorial RORE reporter, mRNA; actives raise or lower the signal. The essentials: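 Transient MRTU transfection of human HepG2 liver cells (FuGene 6); 24 h compound exposure; TriZol RNA, oligo(dT) RT, PCR, FAM labeling, HpaI cut, CE fragment analysis. DMSO = negative control/baseline.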

The nature of assay [19]: ATG_Sox_CIS: Attagene CIS-FACTORIAL HepG2 Assay for human SRY-box transcription factor (SOX) (AID 2282960). As to conditions: HepG2 Attagene cis-factorial SOX reporter, mRNA; actives raise or lower the signal. The essentials:
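Endogenous factor activity in human liver HepG2 cells carrying transfected cis-regulated reporter units. RNA taken 24 h post-dose, reverse-transcribed, PCR-amplified and sized by capillary electrophoresis. Gain or loss of signal fitted relative to DMSO.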

Assay [20] in a line: ATG_PBREM_CIS: Attagene CIS-FACTORIAL HepG2 Assay for human Phenobarbital-responsive Enhancer Module (PBREM) (AID 2282955). The following applies: HepG2 PBREM cis-reporter, Attagene multiplexed transcription; actives raise or lower the signal. The essentials: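 Endogenous transcription factors in human liver HepG2 cells drive a PBREM cis-element reporter, whose transcript level after 24 h treatment is quantified by RT-PCR with capillary electrophoresis; activity fitted in both directions against DMSO.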

Active and inactive are the calls of the source. Rule for the calls: active = hit-call score of the fitted dose curve at least 0.9, where 1 is the maximum; inactive = score below 0.9.

Hepatocyte nuclear factor 6 (Homo sapiens), sequence (Q9UBC0 whole entry, looked up, the tested form may be a part): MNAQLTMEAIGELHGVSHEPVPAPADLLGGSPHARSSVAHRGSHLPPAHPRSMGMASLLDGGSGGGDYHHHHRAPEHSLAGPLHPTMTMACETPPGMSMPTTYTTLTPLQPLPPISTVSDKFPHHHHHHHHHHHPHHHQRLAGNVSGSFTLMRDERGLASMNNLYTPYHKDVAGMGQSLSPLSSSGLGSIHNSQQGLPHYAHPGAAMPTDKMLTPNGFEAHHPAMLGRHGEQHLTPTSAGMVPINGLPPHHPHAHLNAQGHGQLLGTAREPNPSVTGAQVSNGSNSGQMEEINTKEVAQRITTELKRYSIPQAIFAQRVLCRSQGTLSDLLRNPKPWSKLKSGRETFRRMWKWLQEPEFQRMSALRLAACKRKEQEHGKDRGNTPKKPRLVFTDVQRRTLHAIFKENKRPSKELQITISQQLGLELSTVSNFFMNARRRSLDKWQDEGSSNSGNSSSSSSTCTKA
Transcription factor Sp1 (Homo sapiens), sequence (P08047 whole entry, looked up): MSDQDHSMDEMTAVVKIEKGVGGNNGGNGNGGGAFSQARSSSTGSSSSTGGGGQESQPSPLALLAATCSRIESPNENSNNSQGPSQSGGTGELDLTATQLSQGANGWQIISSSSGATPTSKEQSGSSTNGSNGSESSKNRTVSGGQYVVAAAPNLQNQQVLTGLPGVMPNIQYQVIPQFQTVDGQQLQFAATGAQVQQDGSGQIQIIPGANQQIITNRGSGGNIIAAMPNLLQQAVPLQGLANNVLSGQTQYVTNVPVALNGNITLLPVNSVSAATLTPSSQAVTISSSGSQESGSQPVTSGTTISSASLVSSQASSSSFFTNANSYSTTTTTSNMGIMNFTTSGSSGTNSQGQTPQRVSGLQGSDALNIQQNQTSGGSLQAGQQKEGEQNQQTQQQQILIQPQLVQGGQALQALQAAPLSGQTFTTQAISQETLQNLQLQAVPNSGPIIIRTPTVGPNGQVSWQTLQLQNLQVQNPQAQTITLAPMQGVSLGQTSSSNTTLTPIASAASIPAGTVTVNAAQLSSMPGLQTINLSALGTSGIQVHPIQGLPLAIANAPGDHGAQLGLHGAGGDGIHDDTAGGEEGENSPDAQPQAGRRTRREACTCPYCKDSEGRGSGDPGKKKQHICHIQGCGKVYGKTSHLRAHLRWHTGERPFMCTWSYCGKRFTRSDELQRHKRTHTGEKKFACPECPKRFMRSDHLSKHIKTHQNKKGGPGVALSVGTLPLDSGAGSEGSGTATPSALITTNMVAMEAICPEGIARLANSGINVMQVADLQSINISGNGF
Heat shock factor protein 1 (Homo sapiens), sequence (Q00613 whole entry, looked up): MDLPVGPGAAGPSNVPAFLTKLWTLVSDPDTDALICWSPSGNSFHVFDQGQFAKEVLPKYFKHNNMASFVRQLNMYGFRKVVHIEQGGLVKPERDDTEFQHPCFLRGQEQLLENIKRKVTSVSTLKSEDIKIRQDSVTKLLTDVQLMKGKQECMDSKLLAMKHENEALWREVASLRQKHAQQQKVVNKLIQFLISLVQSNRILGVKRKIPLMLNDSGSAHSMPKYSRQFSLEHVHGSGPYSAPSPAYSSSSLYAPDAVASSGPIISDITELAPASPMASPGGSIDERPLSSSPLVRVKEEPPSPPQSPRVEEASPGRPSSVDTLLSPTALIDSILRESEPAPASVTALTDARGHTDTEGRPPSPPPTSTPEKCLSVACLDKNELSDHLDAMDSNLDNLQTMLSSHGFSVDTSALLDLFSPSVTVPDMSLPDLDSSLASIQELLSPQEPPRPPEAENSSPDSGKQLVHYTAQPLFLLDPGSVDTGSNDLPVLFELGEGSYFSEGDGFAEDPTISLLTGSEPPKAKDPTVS
Paired box protein Pax-6 (Homo sapiens), sequence (P26367 whole entry, looked up): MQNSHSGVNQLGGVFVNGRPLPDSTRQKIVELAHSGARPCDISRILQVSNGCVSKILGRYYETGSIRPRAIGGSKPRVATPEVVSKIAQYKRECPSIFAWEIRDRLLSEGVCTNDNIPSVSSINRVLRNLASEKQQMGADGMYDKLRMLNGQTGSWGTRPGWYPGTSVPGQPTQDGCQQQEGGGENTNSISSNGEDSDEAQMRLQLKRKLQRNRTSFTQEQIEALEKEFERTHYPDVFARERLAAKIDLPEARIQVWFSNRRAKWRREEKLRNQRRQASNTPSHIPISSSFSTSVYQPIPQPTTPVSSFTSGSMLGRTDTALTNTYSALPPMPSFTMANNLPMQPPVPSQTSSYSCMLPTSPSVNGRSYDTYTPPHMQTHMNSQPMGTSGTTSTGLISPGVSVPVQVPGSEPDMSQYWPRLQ
Signal transducer and activator of transcription 3 (Homo sapiens), sequence (P40763 whole entry, looked up): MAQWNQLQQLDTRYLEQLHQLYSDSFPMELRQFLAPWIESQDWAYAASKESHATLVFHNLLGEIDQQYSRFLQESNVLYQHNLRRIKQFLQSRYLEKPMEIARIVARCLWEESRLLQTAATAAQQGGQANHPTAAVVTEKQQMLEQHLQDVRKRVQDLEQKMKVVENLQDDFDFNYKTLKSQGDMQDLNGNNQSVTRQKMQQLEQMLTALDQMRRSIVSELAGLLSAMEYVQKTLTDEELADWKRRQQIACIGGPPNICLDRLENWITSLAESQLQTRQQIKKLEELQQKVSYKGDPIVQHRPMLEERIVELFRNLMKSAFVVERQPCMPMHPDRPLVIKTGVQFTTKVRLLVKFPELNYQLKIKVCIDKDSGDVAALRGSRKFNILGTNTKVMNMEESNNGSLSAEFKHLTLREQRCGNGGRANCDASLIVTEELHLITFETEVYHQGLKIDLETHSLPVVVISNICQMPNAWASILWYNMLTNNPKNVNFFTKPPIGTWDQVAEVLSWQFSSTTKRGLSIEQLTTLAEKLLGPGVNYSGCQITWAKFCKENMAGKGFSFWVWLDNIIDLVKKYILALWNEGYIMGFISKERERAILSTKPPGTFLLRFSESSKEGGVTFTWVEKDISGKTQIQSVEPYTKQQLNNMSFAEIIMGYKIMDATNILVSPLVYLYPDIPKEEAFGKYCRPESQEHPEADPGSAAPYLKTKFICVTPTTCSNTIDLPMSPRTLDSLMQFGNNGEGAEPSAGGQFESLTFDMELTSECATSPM

`c1ccc(-c2nc3ccccc3[nH]2)cc1`: the call in [1], in [2], in assay [3], in assay [4], in assay [5] and in [6] was inactive. In addition, the compound was called inactive in [7], in [8], in assay [9], in assay [10], in assay [11] and in assay [12]. In addition, the call in [13], in assay [14] and in [15] was inactive.

Turning to `COC(=O)c1ccccc1C`, the result in [1], in assay [2], in [4], in [16], in [5] and in [6] was inactive. For the same compound, the outcome in [7], in [8], in assay [9], in [10], in [11] and in assay [18] was inactive. Besides, the result in assay [12], in assay [14] and in assay [15] was inactive. The AC50 in assay [17] was 40.6 µM (active).

For the compound `CCCCCC(=O)OCC`, the call in [1], in [2], in [3], in assay [4], in assay [16] and in assay [5] was inactive. The result in [7], in [9], in assay [10], in [18], in assay [19] and in assay [12] was inactive. In addition, the result in assay [13], in assay [14] and in [15] was inactive.

For `CCOC(=O)C1=NN(c2ccc(Cl)cc2Cl)C(C)(C(=O)OCC)C1` (stereo not drawn), the result in [1], in assay [2], in [3], in assay [4], in [6] and in assay [7] was inactive. In addition, the result in [10], in [11], in [19], in [12], in assay [14] and in assay [15] was inactive. The AC50 in assay [8] was 137 µM (active); in assay [9], 66.8 µM (active); in [17], 9.36 µM (active).

In the case of `Nc1ncnc2nc[nH]c12`, the result in assay [1], in assay [2], in [3], in assay [4], in assay [16] and in [5] was inactive. For the same compound, the outcome in assay [7], in assay [9], in assay [20], in [10], in assay [11] and in assay [18] was inactive. The compound was classed as inactive in [19], in assay [12], in [13], in [14] and in assay [15].
